Compound activity from PubChem BioAssay.
Compounds with a hit are over-represented: about 7.4% of the library has one in this group of screens.
ELG1 genotoxic: genotoxicity induction in ELG1-luciferase HEK293T cells; HEK293T ELG1-luciferase reporter, luminescence, 16 h; Potency, µM (highest dose often 46 µM), for the others: top-dose activity change, positive = activation, hits mostly activators; 1.3% of 330,000 active; AID 504466; also: % of control where 0% means no effect; nearly all actives have a fitted effect of over 60% in size
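Luminescence read-out: rising ELG1-luciferase signal, reflecting elevated ELG1 protein under genetic stress, flags genotoxic compounds. Cells were treated for 16 hr at 37 °C before ONE-Glo detection.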
SMN2 splice up: enhancers of SMN2 splice variant expression | HEK293 SMN2-luciferase splicing reporter, luminescence, 30-36 h | Potency, µM (titrated, usually from 46.1 µM), without a hit: top-dose activity change, positive = activation, actives largely listed as activators | 2.8% of 210,000 active | AID 1458; also: % of control where 0% means no effect; nearly all actives have a fitted effect of over 55% in size
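HEK293 cells carry an SMN2 […]–luciferase reporter in which exon 7 inclusion puts luciferase in frame. Cells were plated 10-12 h before compound addition, then incubated 30-36 h at 37C. ONE-Glo luminescence was read; sodium butyrate at 4.5 mM final served as control.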
Rab9 promoter act: activates the Rab9 promoter; Huh7 Rab9 promoter-luciferase reporter, luminescence, 24 h; Potency, µM (top dose mostly 9.22 µM), for inactives: at the top dose activation, negative = inhibition, most hits filed as activators; 2.8% of 320,000 active; also: % of control where 0% means no effect; nearly all actives have a fitted effect of over 60% in size
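Luciferase signal after 10 min detection reagent at ambient indicates Rab9 promoter upregulation; stably transfected Huh7 cells were treated 24 h with compound in DMSO at 37 °C, 5% CO2.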
FLuc modulator: counter-screen for miR-21 project: firefly luciferase inhibitors or activators; P08659; purified FLuc, Km substrates, luminescence inhibition; Potency, µM (titrated, usually from 57.5 µM), without a hit: at the highest dose activity change, negative = inhibition, most hits filed as inhibitors; 6.9% of 360,000 active;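 also: plate controls were vehicle for no effect and reference inhibitor for full effect; nearly all actives have a fitted effect of over 55% in size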
Target sequence (P08659 whole entry, looked up): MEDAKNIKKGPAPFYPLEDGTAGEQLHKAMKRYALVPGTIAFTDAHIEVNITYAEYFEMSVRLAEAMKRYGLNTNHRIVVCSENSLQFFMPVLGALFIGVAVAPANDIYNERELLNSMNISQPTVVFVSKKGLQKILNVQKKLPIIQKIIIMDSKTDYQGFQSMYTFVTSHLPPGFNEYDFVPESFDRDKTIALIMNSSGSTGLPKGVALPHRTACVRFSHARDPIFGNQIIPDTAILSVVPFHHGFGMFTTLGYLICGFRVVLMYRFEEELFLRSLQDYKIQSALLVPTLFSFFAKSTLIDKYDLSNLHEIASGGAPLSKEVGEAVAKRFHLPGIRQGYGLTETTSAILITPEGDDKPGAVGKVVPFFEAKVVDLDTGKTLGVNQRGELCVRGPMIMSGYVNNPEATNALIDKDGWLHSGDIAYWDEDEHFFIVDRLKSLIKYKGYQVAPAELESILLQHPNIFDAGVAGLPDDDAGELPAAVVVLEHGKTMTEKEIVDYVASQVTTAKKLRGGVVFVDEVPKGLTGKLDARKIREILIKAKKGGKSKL
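Purified P. pyralis luciferase, 10 nM final, with Km-level 10 uM D-luciferin and 10 uM ATP in 50 mM Tris acetate pH 7.5, 10 mM Mg acetate, 0.01% Tween-20, 0.05% BSA; 6-point qHTS titration about 60 µM downward; luminescence read.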
NPC1 prom act: activators of NPC1 promoter | Huh7 NPC1 promoter luciferase reporter, 24 h | Potency, µM (highest dose often 9.22 µM), for the others: at the highest dose activation, usual class: activators | 2.4% of 320,000 active; also: % of control where 0% means no effect; nearly all actives have a fitted effect of over 60% in size
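In 1536-well qHTS, Huh7 cells harboring an NPC1 promoter–luciferase construct received compound for 24 h; activation was quantified by luminescence following luciferase reagent addition.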
Active calls of the source: *; ? = inconclusive; nt = no result given; [ ] = another dose, or the depositor's remark. Calls follow the shape of the dose curve; as a rule, active = well fitted curve in the direction sought with a large enough effect; inconclusive = small, poorly fitted or top-dose-only effect, or another doubt; inactive = no such curve, though single readings can be large; an effect the other way counts as inactive or inconclusive. Potency is read from the fitted curve at half-maximal effect.

SMILES | ELG1 genotoxic | SMN2 splice up | Rab9 promoter act | FLuc modulator | NPC1 prom act
N/C(=N\OC(=O)c1ccc(Br)cc1)c1ccccc1 | ? | ? | 2.8µM* | 0.21µM* | 3.2µM*
Clc1ccccc1-c1nc(-c2ccc(Br)o2)no1 | 4.1µM* | nt | 0.71µM* | 1.2µM* | 1.3µM*
CCOc1cccc(C(=O)Nc2cccc(-c3nnc(-c4ccccc4)o3)c2)c1 | -9% | -15% | 6% | 6.7µM* | 1%
COC(=O)[C@H](Cc1ccccc1)NC(=O)O[C@@H]1C(=O)c2cc(OC)ccc2O[C@H]1c1cccc(OC)c1 | nt | 18% | nt | nt | nt
Cc1ccc(NC(=O)c2cc(C)n(-c3ccccc3)c2C)cc1 | 0.23µM* | -94% | ? | 0.054µM* | -2%
Oc1ccccc1Nc1nc2ccccc2n2nnnc12 | nt | 11% | nt | ? | nt
CCOC(=O)c1cnc(Nc2ccc(OCC)cc2)nc1C | ? | 8% | 25% | ? | ?
CCOC(=O)N1CCN(C(=O)c2cc(COc3c(F)cccc3F)on2)CC1 | 15µM* | nt | 3.2µM* | 8.5µM* | 2.2µM*
Cc1ccc(C(=O)O/N=C(\N)Cc2cccc3ccccc23)cc1 | -10% | nt | 8% | -8% | 0%
Cc1cc(Br)c(NC(=O)CN2CCCC2)c(Br)c1 | 13% | nt | ? | ? | 23%
O=C(NCc1ccccc1)c1cnc(Cl)c(Cl)c1 | 4% | nt | 12% | -1% | -2%
Nc1ccn([C@H]2O[C@H](CO)[C@@H]3[O][Sn]([c]4ccccc4)([c]4ccccc4)[O][C@H]32)c(=O)n1 | nt | -40%[9.22 µM] | nt | nt | nt
CC1CCCCN1C(=O)COC(=O)CNC(=O)c1sc2ccccc2c1Cl (stereo unspecified) | -2% | nt | -4% | ? | 0%
O=C(Nc1ccc2c(c1)OCCO2)c1ccc(NC(=O)C2CCCO2)cc1 (stereo unspecified) | 5% | -5% | 22% | 12µM* | 14%
CC(C)(C)NC(=O)c1cc(-c2ccc3c(c2)OCO3)nc2ccccc12 | 1% | nt | -5% | 17µM* | 20%
C=CCc1c(C)nc(-c2ccccc2)nc1N/N=C(\C)c1ccc(N)cc1 | -1% | -29% | -17% | 12µM* | -5%
COCC1=C2c3ccccc3[C@H](C[N+](=O)[O-])C(C(=O)OC)(C(=O)OC)CC2C2C(=O)N(c3ccccc3)C(=O)C2C1 (stereo partly specified) | nt | 11% | nt | nt | nt
Cc1cc(C(=O)CSc2cccc[n+]2[O-])c(C)n1-c1ccccc1 | ? | 1µM* | 0.45µM* | 1.7µM* | 0.45µM*
CCn1c(Cc2ccccc2)nnc1SCC(=O)Nc1nc(C)c(C)s1 | -3% | 5% | 2% | -1% | 2%
COc1ccc(-c2nnc(SC(C)C(=O)O)o2)cc1 (stereo unspecified) | nt | -1% | nt | 12µM* | nt
Cn1c(N)c(S(=O)(=O)NCc2ccc(F)cc2)c(=O)n(C)c1=O | 2% | nt | 2% | -1% | -1%
Cn1c(CO)nc2cc(N)ccc21 | -1% | nt | 0% | 17µM* | 0%
CCOCCCn1c(SCC(=O)Nc2ccc(C)cc2)nc2ccccc2c1=O | nt | nt | nt | -8% | nt
CCOc1ccc2nc(N3CCC(C(=O)Nc4nnc(CC)s4)CC3)sc2c1 | 12µM* | 2.2µM* | 4µM* | ? | 1.1µM*
Cc1cc(Nc2ccccc2O)c2ccccc2n1 | -2% | nt | -2% | 0% | 0%
SMILES | ELG1 genotoxic | SMN2 splice up | Rab9 promoter act | FLuc modulator | NPC1 prom act
Cn1c(SCC(=O)NCC2CCCO2)ncc(C(=O)Nc2ccccc2)c1=O (stereo unspecified) | ? | nt | 2% | ? | 0%
O=C(COC(=O)c1cccc(O)c1)Nc1ccc(N2CCOCC2)cc1 | -2% | nt | -3% | -23% | 0%
O=C(CCS(=O)(=O)c1cc2c(cc1Cl)NC(=O)CO2)NCCc1ccc(Cl)cc1 | nt | nt | nt | 1% | nt
CCCCC(=O)Nc1ccc2c(c1)nc1n2CCSC1 | 7.3µM* | ? | 3.5µM* | 24µM* | 3.5µM*
Cc1nc2oc3ccccc3c(=O)c2cc1C(=O)O | 8% | nt | -2%[1.84 µM] | -15% | 2%
Cc1ccc(-c2cc(C(=O)Nc3ccc4c(c3)OCCO4)c3ccccc3n2)cc1 | 9% | 11µM* | 19% | 9.5µM* | 16%
O=C(Cc1c[nH]c2ccccc12)Nc1nnc(C2CC2)s1 | -10% | 11µM* | -1% | 1% | 2%
N#Cc1ccc(Cl)cc1NC(=O)COC(=O)c1ccc2c(c1)OCCO2 | 1% | -2% | -6% | -11% | 1%
COc1ccc(C(=O)Nc2cccc(OC(=O)c3ccco3)c2)cc1 | 4.6µM* | nt | ? | 13µM* | ?
COc1ccc(C(=O)N2CCc3ccc(NC(=O)c4ccccn4)cc3C2)cc1F | -16% | nt | 27% | 21µM* | ?
Cc1cccc(C)c1OCc1cc(C(=O)N2CCN(c3ccc(F)cc3)CC2)no1 | ? | nt | 1.1µM* | 3.4µM* | 0.63µM*
Brc1cccc(-c2nnc(-c3ccccc3)o2)c1 | 3.3µM* | 18µM* | 1.4µM* | 3µM* | 2µM*
N#Cc1ccc(/C=C/C(=O)c2cccnc2)cc1 | ? | 2% | 1% | -13% | -11%
O=C(Nc1cccc(-c2cn3cccnc3n2)c1)c1cc(Br)ccc1Cl | nt | nt | nt | -4% | nt
COc1cc(NC(=O)c2ccc3c(c2)OCCO3)ccc1NC(=O)c1cccs1 | 2% | 20% | 18% | 5.4µM* | 18%
CCOC(=O)Nc1cc(Br)c2c(c1)OCCO2 | 23µM* | nt | 16% | ? | 17%
COc1ccc(-c2cc(O)cc(O)c2)cc1 | 6.5µM* | ? | ? | 6.7µM* | ?
COc1ccc2oc(=N)c(C(=O)Nc3cccc(C)c3C)cc2c1 | ? | nt | 4.5µM* | 0.76µM* | 2.2µM*
COc1ccc(CC(=O)Nc2nc3ccccc3[nH]2)cc1 | -1% | nt | 23% | -2% | 30%
O=C(COc1ccccc1Cl)Nc1cc(NC(=O)COc2ccccc2Cl)cc(C(=O)O)c1 | ? | nt | 4µM* | ? | ?
Cc1ccc2c(c1Br)/C(=N/N1C(=O)c3ccccc3C1=O)C(=O)N2 | 11% | 27% | -1% | 2.4µM* | 1%
COC(=O)c1ccc(N2CCCCC2)c(N)c1 | ? | 22µM* | 3.5µM* | 11µM* | ?
CC(=O)Nc1ccc(C(=O)COC(=O)c2c(C)noc2C)c(F)c1 | 0% | nt | -3% | ? | 0%
O=C(Nc1nc(-c2ccccc2)cs1)C1CCCCN1S(=O)(=O)c1ccccc1 (stereo unspecified) | 1% | -38% | 1% | -1% | 9%
CCc1nc2sc3c(=O)[nH]cnc3c2c2c1CSC(C)(C)C2 | 7% | nt | -3% | -1% | -2%
SMILES | ELG1 genotoxic | SMN2 splice up | Rab9 promoter act | FLuc modulator | NPC1 prom act
O=C(N/C(=C\c1cccc([N+](=O)[O-])c1)C(=O)N(CCO)CCO)c1ccco1 | -2% | -25% | -6% | -9% | 0%
C[Si](C)(C)C#Cc1ccccc1NC(=S)Nc1ccccc1 | nt | 24% | nt | nt | nt
Nc1nonc1C(=O)N/N=C/c1ccc(-c2ccc(Cl)c(C(=O)O)c2)o1 | -6% | 14% | -3% | ? | -1%
CCOC(=O)Cc1csc(N/N=C/c2ccc(C(F)(F)F)cc2)n1 | 3% | -22% | 2% | 1% | -5%
CC(C)CNC(=O)CSc1nnc2ccccn12 | -1% | 4% | -7% | 1% | -5%
O=c1c2ccccc2nc(/C=C/c2c[nH]c3ccccc23)n1CCO | 12% | nt | ? | 11µM* | ?
